Source: PubChem BioAssay
Several values for one entry are separate records, joined by “and”; a condition that tells them apart may be missing. Equal entries are not always repeated.

Test: compound effects on differentiated 3T3-L1 adipocyte viability – cell-based, 3T3-L1 adipocytes, calcein-AM fluorescence, 48 h, basal, profiling panel (AID 1163); note: test concentration not given here
Conditions: 3T3-L1 adipocytes viability, higher = more signal

Compound | z-score
C=C[C@@H](C)[C@H](O)c1ccc(O)c2ccccc12 | -0.134 and 0.136
C[C@@H]1CN2[C@@H](CC[C@@H](C)[C@@H]2c2ccc(Br)cc2)C(=O)O1 | 0.706 and 0.0322
C=CCN(C(=O)C1N(c2ccc(CCO)cc2)C(=O)C2C(C(=O)O)C3C=CC21O3)c1ccc(OC)cc1 (centres undefined) | 0.432 and 0.014
C=C[C@H](C)[C@@H](O)c1ccc(OCCO)cc1 | 0.101 and -0.192
C=CCN(C(=O)C(c1cccs1)N(CCOCCO)C(=O)/C=C\C(=O)O)C(C)(C)C (centres undefined) | -0.515 and -0.161
COC(=O)C1=C(C)N(Cc2ccccc2)[C@]23O[C@](C(=O)OC)(C(=O)N2[C@@H]1c1ccccc1)[C@@H](c1ccccc1)[C@@H]3C(=O)c1ccccc1 | 1.64 and 0.204
C=CCN(CCCC)C(=O)C1N(C(C)(C)CO)C(=O)C2C(C(=O)O)C3C=CC21O3 (centres undefined) | 0.75 and 0.349
Cc1ccc(S(=O)(=O)N[C@H]2COC(=O)[C@@H](C)COC(=O)[C@H](C)NC(=O)CC=C[C@H]2C)cc1 | 0.0608
Cc1ccc(S(=O)(=O)OC[C@@H]2CN3[C@@H](CC[C@@H](C)[C@@H]3c3ccc(Br)cc3)C(=O)O2)cc1 | 0.0273 and 0.503
COC(=O)C1=C(C)N(Cc2ccccc2)C2=C(C(=O)c3ccccc3)[C@H](c3ccccc3)[C@@](O)(C(=O)OC)C(=O)N2[C@@H]1c1ccccc1 | -0.154 and -0.936
C=CCN(Cc1ccccc1)C(=O)C(c1cccs1)N(C(=O)/C=C\C(=O)O)c1ccc(CCO)cc1 (centres undefined) | 0.0605 and -0.16
CCOC(=O)[C@H](Cc1ccccc1)NC(=O)CCC1CC(OC(=O)NCc2cccc3ccccc23)CC2(CCCC(COC(=O)NCCCN3CCCC3=O)O2)O1 (some centres undefined) | 0.0309
COC(=O)c1c2oc(c1C(=O)OC)C(=O)N[C@@H](Cc1ccccc1)Cn1cc(nn1)C1(CCCCC1)NC(=O)N[C@H](CO)CC2 | -0.29 and 0.184
C=CCN(CCCCC)C(=O)C1N(c2ccc(CCO)cc2)C(=O)C2C(C(=O)O)C3C=CC21O3 (centres undefined) | -0.0076 and 0.226
